Screens deposited in PubChem by National Center for Advancing Translational Sciences (NCATS).
ALOX12 inhib – qHTS Assay for Inhibitors of 12-hLO (12-human lipoxygenase). AID 1452, 2008. 150,000 tested, 0.12% active. purified 12-hLO, xylenol orange hydroperoxide absorbance. Potency, µM (highest dose often 57.1 µM), hits mostly inhibitors. Polyunsaturated fatty acid lipoxygenase ALOX12 (Homo sapiens), P18054; note: nearly all actives have a fitted effect of over 55% in size
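Purified human 12hLO (150 nM), preincubated 15 min with compound, then 40 uM arachidonic acid for 30 min, room temperature, Hepes pH 7.0 with 0.01% Triton X-100. Hydroperoxide detected by ferrous iron/xylenol orange; 573/405 nm absorbance ratio gives reaction progress.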
IMPase Li inh – qHTS Assay for Identifying the Cell-Membrane Permeable IMPase Inhibitors: Potentiation with Lithium | 210,000 tested, 0.35% active | Potency, µM (series often up to 59.4 µM), usual class: inhibitors | CHO-M1 cells, IP1 TR-FRET (IP-One), carbachol + lithium;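 note: IP1 builds up when IMPase is blocked and the TR-FRET signal falls; nearly all actives have a fitted effect of over 50% in size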
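IP1 accumulation measured by competitive TR-FRET in lysed CHO-M1 cells after 30 min compound exposure at 37C, with a small lithium addition to potentiate weak responses. Hill-equation AC50 from ratio and donor-channel data.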
IMPase cell inh – qHTS Assay for Identifying the Cell-Membrane Permeable IMPase Inhibitors; CHO-M1 cells, IP1 accumulation, HTRF TR-FRET ratio; inhibition (IP1 accumulation), % at 46.1 µM; 120,000 tested, under 10 active; AID 901, 2007; active = well fitted curve in the direction sought with a large enough effect in the signal ratio, not every such curve was filed as active; inconclusive = small, poorly fitted or top-dose-only effect, or a change in a side signal; inactive = no such curve, though single readings can be large or run the other way; the % refers to the signal ratio;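 note: cells stimulated with carbachol in lithium chloride buffer; higher means more IMPase inhibition seen as more IP1 and lower FRET ratio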
Target sequence (P97697 whole entry, looked up): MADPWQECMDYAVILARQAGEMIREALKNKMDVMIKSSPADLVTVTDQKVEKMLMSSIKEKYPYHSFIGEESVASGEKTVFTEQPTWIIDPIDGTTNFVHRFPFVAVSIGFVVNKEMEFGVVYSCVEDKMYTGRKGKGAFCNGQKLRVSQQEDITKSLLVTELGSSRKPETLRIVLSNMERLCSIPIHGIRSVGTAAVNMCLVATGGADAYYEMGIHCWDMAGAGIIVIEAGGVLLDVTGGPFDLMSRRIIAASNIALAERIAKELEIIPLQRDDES
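CHO-M1, 2000 cells/well, cultured 16–30 h; cpd up to 46 uM; carbachol (50 uM solution, stimulation buffer w/ 50 mM LiCl, pH 7.4), 30 min 37C; IP-One TR-FRET, 10 min RT; Ex 320/Em 665, 620; Hill-fit AC50.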
ALDH1A1 inh – qHTS Assay for Inhibitors of Aldehyde Dehydrogenase 1 (ALDH1A1). Aldehyde dehydrogenase 1A1 (Homo sapiens), P00352. Purified ALDH1A1, NADH fluorescence, propionaldehyde substrate. Potency, µM (doses to about 75.3 µM), usual class: inhibitors. 220,000 tested, 7.3% active. AID 1030, 2008; active = well fitted inhibition curve with a large enough effect, not every such curve was filed as active; inconclusive = small, poorly fitted or top-dose-only effect, or another doubt; inactive = no such curve, though single readings can be large or run the other way
Target sequence (P00352 whole entry, looked up): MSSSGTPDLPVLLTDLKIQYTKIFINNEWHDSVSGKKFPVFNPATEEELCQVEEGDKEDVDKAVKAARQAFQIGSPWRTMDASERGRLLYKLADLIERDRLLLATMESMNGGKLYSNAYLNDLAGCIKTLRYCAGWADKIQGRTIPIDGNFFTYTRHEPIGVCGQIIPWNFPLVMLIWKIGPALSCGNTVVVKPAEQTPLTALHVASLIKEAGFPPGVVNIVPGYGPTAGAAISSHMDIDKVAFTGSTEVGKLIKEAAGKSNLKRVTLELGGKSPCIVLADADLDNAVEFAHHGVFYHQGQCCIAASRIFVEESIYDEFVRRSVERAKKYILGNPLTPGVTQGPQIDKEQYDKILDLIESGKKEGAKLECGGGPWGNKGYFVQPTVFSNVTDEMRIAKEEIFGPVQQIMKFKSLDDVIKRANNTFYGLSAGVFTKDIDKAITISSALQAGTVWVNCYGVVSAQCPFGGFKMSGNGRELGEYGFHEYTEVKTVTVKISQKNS
HPGD inh – qHTS Assay for Inhibitors of HPGD (15-Hydroxyprostaglandin Dehydrogenase) | 15-hydroxyprostaglandin dehydrogenase [NAD(+)] (Homo sapiens), P15428 | purified HPGD, NADH fluorescence kinetic, PGE2 substrate | Potency, µM, usual class: inhibitors | 150,000 tested, 4.3% active; active = well fitted inhibition curve with a large enough effect, not every such curve was filed as active; inconclusive = small, poorly fitted or top-dose-only effect, or another doubt; inactive = no such curve, though single readings can be large or run the other way
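20 nM HPGD preincubated 15 min at room temperature with compound in 50 mM Tris-HCl pH 8, 0.01% Tween 20. Started with 1 mM NAD+ and 30 uM prostaglandin E2; NADH fluorescence (360/450 nm) read 5 times over 30-s intervals, last minus first.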
NPSR antagonist – qHTS Assay for Antagonists of the Neuropeptide S Receptor: cAMP Signal Transduction; Q6W5P4; CHO-NPSR cells, cAMP TR-FRET, antagonist mode; Potency, µM (series often up to 38.3 µM), actives largely listed as inhibitors; 220,000 tested, 1% active; note: nearly all actives have a fitted effect of over 50% in size
Each line names hits and unclear results; the compound was inactive in the other large screens. An excerpt weighted towards active compounds, which were near 8.9% of everything screened. Unless noted, calls come from the whole dose curve; as a rule, active = well fitted curve in the direction sought with a large enough effect; inconclusive = small, poorly fitted or top-dose-only effect, or another doubt; inactive = no such curve, though single readings can be large; an effect the other way counts as inactive or inconclusive.

COCCCn1c(SCCc2ccccc2)nc2cc(OC)c(OC)cc2c1=N	ALDH1A1 inh inconclusive (no result: ALOX12 inhib, IMPase cell inh, HPGD inh)
CN(CC(=O)Nc1ccc(S(N)(=O)=O)cc1)c1ccccc1	none
C1CCC(C(CC2CCCCN2)C2CCCCC2)CC1 (stereo unspecified)	NPSR antagonist 12.6µM (no result: IMPase cell inh)
CNC(=O)c1nn(-c2ccc(Cl)cc2)ccc1=O	none
O=C(Cc1nc2ccccc2[nH]1)c1cccc([N+](=O)[O-])c1	ALDH1A1 inh inconclusive (no result: ALOX12 inhib, IMPase Li inh, IMPase cell inh, HPGD inh)
COc1ccc(CCNS(=O)(=O)c2ccc3c(c2)CCN3C(=O)CCC(=O)O)cc1OC	none
Cc1ccc(NC(=O)Cn2c(O)c(N=NS(=O)(=O)c3ccc(C)cc3)c3ccccc32)cc1	ALDH1A1 inh 0.35µM (no result: IMPase cell inh)
O/N=C1/CCCCC1c1ccccn1 (stereo unspecified)	ALDH1A1 inh inconclusive
Cc1ccc(-c2cn3cccnc3n2)cc1	IMPase Li inh 10µM, ALDH1A1 inh inconclusive (no result: ALOX12 inhib, IMPase cell inh, HPGD inh)
CCOc1cccc(C2C(C(=O)c3ccc(C)o3)=C(O)C(=O)N2Cc2ccncc2)c1 (stereo unspecified)	IMPase Li inh 10µM, IMPase cell inh inconclusive, ALDH1A1 inh inconclusive
CC(C)(Oc1ccc(Br)cc1)C(=O)N1CCc2ccccc21	NPSR antagonist inconclusive
CC1(C(=O)N2CC3(CC(c4cccc([N+](=O)[O-])c4)=NO3)C[C@H]2C(=O)NCC(N)=O)CC1 (stereo partly specified)	none
O=C(Sc1nnnn1C1CCCCC1)c1cccs1	ALDH1A1 inh 10µM, HPGD inh 25µM
CCOc1ccc(NC(=S)N(CCN2CCOCC2)Cc2ccc3c(c2)CCCN3CC)cc1	ALDH1A1 inh 13µM (no result: ALOX12 inhib, IMPase cell inh, HPGD inh)
COc1ccc(S(=O)(=O)N2CCC(C(=O)N3CCCC3)CC2)cc1	none
O=c1oc2ccccc2c2oc3cc(O)c(O)cc3c12	HPGD inh inconclusive (no result: IMPase cell inh)
O=C(/C=C/c1ccccc1Cl)NCCc1ccccc1	IMPase cell inh inconclusive, HPGD inh 16µM
COc1ccc2c(c1)C(=O)N(c1ccccc1OC)C(=O)C2	ALDH1A1 inh 18µM, HPGD inh 8.9µM
O=C(O)c1cccc(NC(=O)c2ccc3c(c2)C(=O)N(CC2CCCO2)C3=O)c1 (stereo unspecified)	ALDH1A1 inh inconclusive
CCCc1cc(-c2n[nH]c(C(=O)OCC)c2-c2cscn2)c(O)cc1O	ALDH1A1 inh 8.9µM
Cn1ccc(-c2ccccc2)c(C#N)c1=O	ALDH1A1 inh inconclusive (no result: ALOX12 inhib, IMPase cell inh, HPGD inh)
O=C(CSc1nnc(-c2cccnc2)o1)OC1CCCCC1	ALDH1A1 inh 10µM
CC1=C(C(=O)OCC2CCCO2)C(c2ccc(C)o2)C2=C(CC(c3ccc(F)cc3)CC2=O)N1 (stereo unspecified)	ALDH1A1 inh inconclusive
Cc1ccc(NC(=O)COC(=O)/C=C/c2cccs2)cc1	HPGD inh 28µM (no result: IMPase cell inh)
Cc1nnc(N2C(=O)C(O)=C(C(=O)c3ccco3)C2c2cccc3ccccc23)s1 (stereo unspecified)	none (no result: ALOX12 inhib, IMPase Li inh, IMPase cell inh, ALDH1A1 inh, HPGD inh)
COc1cc2[nH]ccc(=O)c2cc1OC	none (no result: IMPase cell inh)
CCOC(=O)C1=C(N)OC2=C(C(=O)CC(C)(C)C2)C1c1cc(CSc2nnnn2C)cs1 (stereo unspecified)	ALDH1A1 inh 1µM (no result: ALOX12 inhib, IMPase cell inh, HPGD inh)
CON(C)S(=O)(=O)c1ccc2c(c1)N(Cc1ccc(C)cc1)C(=O)C1CCCN21 (stereo unspecified)	ALDH1A1 inh 10µM (no result: ALOX12 inhib, IMPase cell inh, HPGD inh)
CO/N=C/C1C(=O)NN=C1c1ccccc1 (stereo unspecified)	none (no result: ALOX12 inhib, IMPase cell inh, HPGD inh)
O=C(NC1CC2CCC(C1)N2Cc1nnnn1Cc1ccco1)NC12CC3CC(CC(C3)C1)C2 (stereo unspecified)	ALDH1A1 inh 7.9µM, NPSR antagonist inconclusive
N#CC1=C2SCN(Cc3ccccc3)CN2C(=O)CC1c1ccccc1F (stereo unspecified)	ALDH1A1 inh 10µM, HPGD inh 28µM
O=C1c2ccccc2NC(c2ccc(Cl)cc2Cl)N1O (stereo unspecified)	ALOX12 inhib inconclusive
COc1cc(OC)c(C2CC(=O)N3CN(C)CSC3=C2C#N)cc1OC (stereo unspecified)	ALDH1A1 inh 8.9µM, HPGD inh 8.9µM
CCN(CC)CCOc1ccc2c(c1)C(=O)c1cc(OCCN(CC)CC)ccc1-2	none (no result: IMPase cell inh, NPSR antagonist)
O=C(Nc1ccc(F)cc1)C1=CC(=O)N2CCN=C2S1	ALDH1A1 inh 16µM (no result: ALOX12 inhib, IMPase cell inh, HPGD inh)
CN(C(=O)CSc1nc2cc(Cl)ccc2c(=O)n1Cc1ccco1)C1CCS(=O)(=O)C1 (stereo unspecified)	ALDH1A1 inh inconclusive (no result: ALOX12 inhib, IMPase cell inh, HPGD inh)
O=[N+]([O-])c1ccc(N2CCN(C(=S)Nc3ccc(F)cc3)CC2)cc1	ALDH1A1 inh inconclusive (no result: ALOX12 inhib, IMPase cell inh, HPGD inh)
CCOC(=O)c1c(NC(=O)CN2CCN(C(=O)c3ccco3)CC2)sc(C(N)=O)c1C	none (no result: ALOX12 inhib, IMPase cell inh, HPGD inh)
Cc1ccc(NC(=O)CCNC(=O)c2ccc([N+](=O)[O-])cc2)cc1S(=O)(=O)N(C)C	ALDH1A1 inh inconclusive (no result: ALOX12 inhib, IMPase cell inh, HPGD inh)
O=C(O)c1cccc(S(=O)(=O)NCCc2ccccc2)c1	none (no result: ALOX12 inhib, IMPase cell inh, HPGD inh)
Cc1ccc(/C=C2/NC(=O)N(c3ccccc3)C2=O)o1	ALDH1A1 inh 10µM, NPSR antagonist inconclusive
CC(C)C(=O)Nc1cccc(NC(=S)NC(=O)c2ccc(Cl)cc2)c1	ALOX12 inhib inconclusive, ALDH1A1 inh 10µM
COc1ccc(CCNC(=O)c2ccc(-c3cccc([N+](=O)[O-])c3)o2)cc1OC	ALDH1A1 inh 13µM (no result: ALOX12 inhib, IMPase cell inh, HPGD inh)
Fc1ccc(Nc2ccnc(Nc3ccc(F)cc3)n2)cc1	ALOX12 inhib inconclusive (no result: IMPase cell inh)
Cc1cc(C)nc(CCNC(=O)c2cc(COc3ccc(F)cc3Cl)on2)n1	none (no result: ALOX12 inhib, IMPase cell inh, HPGD inh)
COc1ccccc1Oc1ccc2c(c1)C(=O)N(CC1CCCO1)C2=O (stereo unspecified)	ALDH1A1 inh inconclusive (no result: ALOX12 inhib, IMPase Li inh, IMPase cell inh, HPGD inh)
CC(/C=C/c1ccco1)=N\NC(=O)COc1ccc(C)c(C)c1	ALDH1A1 inh 3.5µM (no result: ALOX12 inhib, IMPase cell inh, HPGD inh)
